Screening data (PubChem)
Only some compounds are listed: those with a hit (about 3.1% of all), similar ones and a draw of the others.
LGR2 antag = blocks bursicon-induced cAMP signaling via Drosophila LGR2. actives 0.35% (n = 380,000). inhibition, % at 9.99 µM. AID 720647. HEK293 LGR2, CRE-luciferase, bursicon-stimulated, 4 h;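 active = drop in luminescence signal, shown as inhibition above about 50% in the replicate tests, limit read from the data, passing the limit was not always enough; inconclusive = probably only some replicates passing the limit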;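 note: agonist challenge used bursicon conditioned medium at about half maximal strength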
TROY NFkB inh = TROY signaling inhibition; inhibition, % at 10 µM; actives 0.98% (n = 360,000); Q293 LMP1-TROYcd NF-kB luciferase reporter, 4 h;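 active = compounds whose plate-normalised and pattern-corrected inhibition of the luciferase reporter signal at the single screening dose is 50% or more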
EBV LMP1 NFkB = reduces LMP1-driven NF-kappaB luciferase signal; LMP1-induced NF-kappaB luciferase reporter cells, luminescence; inhibition, % at 12.5 µM; actives 0.69% (n = 350,000); in the data active = inhibition above about 41%; inconclusive = no clear call, values can overlap the other calls
EWS-Fli block = EWS/Fli transcriptional activity inhibition. A673 NR0B1-luciferase reporter, viability-normalised. inhibition, % at 12.6 µM. actives 0.67% (n = 350,000). AID 651661;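 active = mean inhibition of at least 50% after viability correction, with every replicate also passing that limit; inconclusive = mean reaches 50% but only one of two replicates passes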;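 note: firefly luciferase signal divided by Alamar Blue viability fluorescence both relative to DMSO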
PAX8 reporter = PAX8 transcriptional activity inhibition. RMG-I TPO-luciferase reporter, SteadyGlo, 24 h. inhibition, % at 12.6 µM. actives 1.2% (n = 360,000). AID 652154;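 active = mean replicate inhibition at least 60% with every replicate also reaching 60%; inconclusive = only one of the two criteria is met; inactive = mean below 60% and not all replicates reaching 60%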;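 note: luciferase light reporting Pax8 driven TPO promoter activity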
TWEAK-Fn14 inh = inhibitors of TWEAK-Fn14 interaction signaling. inhibition, % at 10 µM. AID 1159606. actives 2% (n = 360,000). TWEAK-stimulated Fn14 reporter cells, luciferase luminescence, 8 h; in the data active = inhibition above about 50%
A number is an active result; 0 = inactive; ? = inconclusive; - = no result shown.

SMILES | LGR2 antag | TROY NFkB inh | EBV LMP1 NFkB | EWS-Fli block | PAX8 reporter | TWEAK-Fn14 inh
COc1cc(/C=C/C(=O)c2ccc3c(c2)OCO3)cc(OC)c1OC | 0 | 0 | 0 | - | - | 0
COc1cc(NC(=O)N2CCNC2=O)cc(C(=O)Nc2cccc(C(F)(F)F)c2)c1 | 0 | 0 | 0 | 59 | 63 | 0
Oc1ccc(C[C@H]2CNC(=S)N2C[C@H]2CCCN2C[C@H](Cc2ccccc2)N2C[C@H](Cc3ccc(O)cc3)N(CC3CCCCCC3)C2=S)cc1 | 0 | 0 | - | 0 | 0 | 0
Cn1cnc([N+](=O)[O-])c1Oc1ccccc1 | 0 | 0 | 0 | 0 | 0 | 0
CCCCn1c(NC(=O)c2ccccc2Cl)c(C#N)c2nc3ccccc3nc21 | - | 76 | 0 | - | 0 | 0
O=C(CN(c1ccc(Cl)cc1)S(=O)(=O)c1ccc(Cl)c([N+](=O)[O-])c1)NCCc1ccccc1 | 0 | 0 | 0 | 0 | 79 | 0
c1ccc(-c2ncc(CSc3nncn3-c3ccccc3)s2)cc1 | 0 | 0 | 0 | - | - | 0
COc1ccc(-c2nc(CS(=O)CC(=O)NCc3ccc(Cl)cc3)c(C)o2)cc1 (stereo unspecified) | 0 | 0 | 44 | 0 | 0 | 0
O=C(C[C@H]1CC[C@@H]2[C@H](COC[C@@H](O)CN2Cc2ccc(F)cc2)O1)NCc1ccccc1Cl | 0 | - | - | 0 | 92 | -
CN(C)c1ccc(C(=O)c2ccccc2)cc1 | - | 0 | 0 | - | - | 0
COc1ccc(S(=O)(=O)N[C@H]2CC[C@@H](CC(=O)N3CCC(Cc4ccccc4)CC3)O[C@@H]2CO)cc1 | 0 | - | - | - | - | -
CC1CC(=O)C2=C(C1)Nc1ccccc1SC2c1ccc(F)cc1 (stereo unspecified) | 0 | 67 | 0 | 0 | 0 | 0
CN1C(=O)c2cc(NC(=O)c3ccccc3Cl)ccc2OC[C@@H]2O[C@H](CC(=O)O)CC[C@H]21 | 0 | - | - | 0 | 0 | -
O=C1CN(S(=O)(=O)Cc2ccccc2)C[C@@H]2[C@H](c3ccc(C#Cc4ccc(F)cc4)cc3)[C@H](CO)N12 | 0 | - | - | 0 | 80.2 | -
O=C(c1cccc(F)c1)N1CCCCN2[C@H](C1)[C@H](c1ccc(C#CC3(O)CCCC3)cc1)[C@@H]2CO | 0 | - | - | 0 | 0 | -
C#CCOc1c(Cl)cc(/C=C2/C(=O)ON=C2C)cc1OC | 0 | 0 | 0 | 0 | 0 | 63
Cc1cc(=O)n2c3c(c4c(cc13)c(CN(C)C)cc(=O)n4C)OC2 | 105 | 52 | 0 | ? | 104 | 0
COc1ccc2c3c([nH]c2c1)[C@@H](CO)N(C(=O)Nc1cccc(F)c1)CC31CN(S(=O)(=O)c2cccc(C)c2)C1 | 0 | - | - | 0 | - | -
Cc1ccc(S(=O)(=O)N2C[C@@H]3O[C@@H](CNS(=O)(=O)c4ccccc4C)CC[C@@H]32)cc1 | - | - | - | 0 | - | -
N#CCC(=O)N/N=C/c1cn(Cc2cccc3ccccc23)c2ccccc12 | 0 | 0 | 0 | 53 | 0 | 0
CCc1ccccc1OCCCN1CCCC1 | 0 | 0 | 0 | 0 | 0 | 59
O=C(Nc1cccnc1)C(Cc1ccccc1)n1cccc1 (stereo unspecified) | 0 | 0 | 0 | 0 | 0 | 0
CC(NC(=O)C12CC3CC(C1)CC(n1cncn1)(C3)C2)C12CC3CC(CC(C3)C1)C2 (stereo unspecified) | - | 0 | 0 | - | - | 0
N#CC1=C(N)Oc2cc(N)ccc2C1c1ccccc1F (stereo unspecified) | 0 | 0 | 0 | 55 | 0 | 0
CC(C)c1ccc(-c2cc(C(=O)N3N=C(C(F)F)CC3(O)C(F)F)c3ccccc3n2)cc1 (stereo unspecified) | - | 0 | 0 | - | - | 0
SMILES | LGR2 antag | TROY NFkB inh | EBV LMP1 NFkB | EWS-Fli block | PAX8 reporter | TWEAK-Fn14 inh
Cc1ccc(NC(=O)C2CCN(c3ncnc4sc(C)c(C)c34)CC2)cc1S(=O)(=O)N(C)C | 0 | 51 | 0 | 0 | 0 | 55
COc1ccc(S(=O)(=O)N(C)C[C@@H]2Oc3ccc(NS(=O)(=O)c4ccc(F)cc4)cc3C(=O)N([C@@H](C)CO)C[C@H]2C)cc1 | 0 | - | - | 0 | 0 | -
Cc1ccccc1Cn1ccc(NC(=O)c2nn(C)cc2[N+](=O)[O-])n1 | 0 | 78 | 0 | - | 72 | 87
COc1ccc(-n2ncc3c(SCC(=O)N4CCN(c5ccccc5OC)CC4)ncnc32)cc1 | - | 0 | 0 | - | - | 55
CNC[C@H]1Oc2ccc(NS(=O)(=O)c3cccs3)cc2C(=O)N([C@@H](C)CO)C[C@H]1C | 0 | - | - | 0 | - | -
O=c1[nH]c(-c2ccccn2)cc2ccccc12 | 0 | 0 | 0 | - | 0 | 79
O=[N+]([O-])c1ccc(CSCc2ccc([N+](=O)[O-])cc2)cc1 | 0 | 0 | 0 | 0 | 0 | 0
COCCNC(=O)c1cc(-c2ccncc2)nc2ccc(S(=O)(=O)N3CCOCC3)cc12 | 0 | 64.5 | 0 | 0 | 0 | 0
